KCNQ2 inh: blocks the rat KCNQ2 potassium channel; O88943; CHO-K1 KCNQ2, FluxOR thallium flux, 20 min; active compounds read low; B-score at 10 µM; actives 1.1% (n = 310,000); AID 2156;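 active = fluorescence ratio B-score at most minus 3 library SDs, with starting brightness B-score within 2 library SDs, cut at about -5.5 in these data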
KCNQ2 pot: enhances the rat KCNQ2 potassium channel; AID 2239; actives 0.54% (n = 310,000); B-score at 10 µM; CHO-K1 KCNQ2, FluxOR thallium flux fluorescence; active compounds read high; O88943;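 active = fluorescence ratio B-score at least 3 SD of library B-scores, with initial fluorescence B-score within 3 of them, cut at about 5.3 in these data; same plate scores as AID 2156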;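 note: B-score of peak minus minimum over baseline fluorescence ratio after K+ and Tl+ stimulus; positive B-score means potentiation of KCNQ2 with more thallium influx and brighter signal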
Kir21 confirm: confirmation of mouse Kir2.1 potassium channel inhibitors; shares compounds with KCNQ2 pot; Kir2.1-expressing cells, FluxOR thallium flux fluorescence; active compounds read low; Tl flux remaining, % of negative control (active compounds read low), % at 10 µM; actives 41% (n = 2,300);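 active = Primary-screen hit whose thallium flux fell at least 3 control SD below untreated wells in both duplicates, with normal baseline fluorescence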;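 note: 0% = blank wells without stimulus and 100% = stimulated no-compound controls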
HEK293 Tl flux: parental HEK293 activity in Kir2.1 inhibitor counter-screen; shares compounds with KCNQ2 pot; parental HEK293 cells, FluxOR thallium flux fluorescence; 0% = unstimulated blank wells; FluxOR signal as % of negative control (100 = no effect), % at 10 µM; actives 19% (n = 2,300); AID 2105;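 active = dye signal at least 3 control SD above or below untreated wells in both duplicates, raw fluorescence within 3, either direction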;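 note: percent is based on the flux ratio of peak minus minimum fluorescence over baseline F0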
CHO-K1 ctr: counter-screen for KCNQ2 potentiators: effect in parental CHO-K1 cells; shares compounds with KCNQ2 pot; FluxOR thallium flux fluorescence; zero = vehicle mean+3SD, 100% = vehicle-minus-blank window; activity increase over 3SD of controls, % at 10 µM; actives 43% (n = 1,200);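 active = signal rise of at least 3 SD above the untreated control mean, in both duplicate wells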;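 note: counter screen of KCNQ2 potentiator hits so any rise reflects channel-independent effects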
KCNQ1 pot spec: human KCNQ1 counter-target activity of KCNQ2 potentiators; shares compounds with KCNQ2 pot; CHO KCNQ1 stable, FluxOR thallium flux fluorescence; beyond 3SD, as % of vehicle-control signal; activation over 3SD threshold, % at 10 µM; actives 28% (n = 1,200);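 active = fluorescence ratio rise of at least 3 SD of vehicle wells above their mean, in both replicate wells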;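 note: 0% = vehicle mean plus 3 SD and 100% = vehicle minus unstimulated blank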
Target sequence (P51787 whole entry, looked up): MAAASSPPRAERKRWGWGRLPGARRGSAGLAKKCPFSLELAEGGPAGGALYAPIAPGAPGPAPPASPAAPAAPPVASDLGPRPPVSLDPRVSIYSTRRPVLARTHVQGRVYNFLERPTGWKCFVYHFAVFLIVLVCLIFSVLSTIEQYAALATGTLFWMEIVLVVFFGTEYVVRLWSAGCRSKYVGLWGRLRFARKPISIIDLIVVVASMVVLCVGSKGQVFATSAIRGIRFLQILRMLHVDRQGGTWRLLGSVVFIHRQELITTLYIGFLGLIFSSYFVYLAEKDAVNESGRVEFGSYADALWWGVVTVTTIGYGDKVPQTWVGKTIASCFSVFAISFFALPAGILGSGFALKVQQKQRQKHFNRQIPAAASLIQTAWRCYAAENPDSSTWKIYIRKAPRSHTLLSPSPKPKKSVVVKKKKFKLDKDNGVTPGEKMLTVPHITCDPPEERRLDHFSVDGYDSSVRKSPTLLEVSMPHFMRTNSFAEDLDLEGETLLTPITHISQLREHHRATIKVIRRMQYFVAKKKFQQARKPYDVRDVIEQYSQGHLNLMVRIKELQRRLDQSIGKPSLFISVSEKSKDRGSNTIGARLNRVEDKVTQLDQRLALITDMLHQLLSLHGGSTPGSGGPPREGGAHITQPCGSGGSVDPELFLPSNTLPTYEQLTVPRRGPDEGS
KCNQ2 pot conf: rat KCNQ2 channel potentiator confirmation. shares compounds with KCNQ2 pot. CHO-KCNQ2 cells, FluxOR thallium flux fluorescence. potentiation, less the hit threshold, % at 10 µM. actives 68% (n = 1,200). AID 2287;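 active = fluorescence ratio rising 3 SD or more over the vehicle control mean in both replicates, plus primary screen hit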;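 note: peak minus minimum thallium fluorescence divided by baseline after K/Tl stimulus; 0% = vehicle mean plus 3 SD and 100% = vehicle minus unstimulated blank difference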
Kir21 spec: tests whether KCNQ2 potentiators also affect mouse Kir2.1 | shares compounds with KCNQ2 pot | actives 2% (n = 1,200) | activity over 3SD threshold, % at 10 µM | HEK293 Kir2.1, FluxOR thallium flux fluorescence | AID 2345;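 active = fluorescence ratio rise of at least 3 SD above the vehicle-control mean, seen in both replicates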;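 note: 0% = vehicle mean plus 3 SD and 100% = vehicle minus no-stimulus blank window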
KCNQ2 W236L pot: rat KCNQ2 W236L mutant potentiation by KCNQ2 potentiators | shares compounds with KCNQ2 pot | CHO KCNQ2-W236L, automated patch clamp current | current increase over 3SD of negative controls (%), active compounds read high, % at 25 µM | actives 10% (n = 940) | AID 2558;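 active = current increase at least 3 SD of the untreated controls above them in both duplicate recordings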
Starred values were filed as active, the others as inactive; i = inactive; · = no result shown. This is a sample that favours compounds with a hit; in the whole collection about 1.6% have one here.

SMILES	KCNQ2 inh	KCNQ2 pot	Kir21 confirm	HEK293 Tl flux	others
COc1ccc(NC(=O)C(=O)NNC(=O)COc2ccc(OC)cc2)cc1	i	1.8	·	·
COc1ccc(/C=C/C(=O)NC(=S)NNC(=O)[C@H]2C[C@@H]2c2ccccc2)cc1OC	i	·	·	·
CCc1ccc(CNC(=O)c2ccc3nc(C4CCCCC4)oc3c2)nc1	i	17*	·	·	CHO-K1 ctr=-11;KCNQ1 pot spec=17*;KCNQ2 pot conf=9.2*;Kir21 spec=-45;KCNQ2 W236L pot=i
CC(=O)NCCNC(=O)c1ccc(CSc2ccc(Cl)cc2)cc1	i	0.78	·	·
N#CC1=C(N)N(c2ccccc2)C(c2cccc([N+](=O)[O-])c2)C1(C#N)C#N (configuration not stated)	i	·	59%*	72%*
COc1ccc(CC(=O)N2CCOCC2)cc1	i	·	·	·
COc1ccccc1CNC(=S)NC1CCCCC1	i	·	·	·
Cc1ccc(NC(=O)CC(N)=S)cc1	i	·	·	·
O=C(NC(=S)Nc1cccc(Cl)c1N1CCCCC1)c1ccco1	i	8.3*	i	i	CHO-K1 ctr=44*;KCNQ1 pot spec=-10;KCNQ2 pot conf=6.2*;Kir21 spec=-29;KCNQ2 W236L pot=i
COc1ccccc1C1(CCNC(C)c2cccs2)CCOC(C(C)C)C1 (configuration not stated)	i	0.28	40%*	72%*
S=c1nccc(-c2ccc(Cl)cc2)[nH]1	i	·	·	·
CN[C@@H]1CC[C@H](c2ccc(Cl)c(Cl)c2)c2ccccc21	i	·	47%*	i
COc1ccc(C2CCCN2CC(O)COc2ccccc2C(C)C)cc1 (configuration not stated)	-6.6*	-6.6	30%*	i
Cc1ccc(S(=O)(=O)Nc2cc(=O)[nH]c(SCC(=O)Nc3cccc(C)c3)n2)cc1	i	5.3*	i	i	CHO-K1 ctr=30*;KCNQ1 pot spec=-5;KCNQ2 pot conf=18*;Kir21 spec=-33;KCNQ2 W236L pot=i
CC(=O)c1cccc(NC(=O)CN(c2ccccc2F)S(C)(=O)=O)c1	i	·	·	·
COC(=O)c1sc(N)c(C(=O)OC)c1COC(=O)c1c(C)noc1C	i	·	·	·
CCC(=O)Nc1cc(OC)c(NC(=O)c2ccccc2)cc1OC	i	·	·	·
COc1ccc(C(=O)OCCc2sc[n+](CC(=O)c3ccccc3)c2C)cc1	i	1.5	·	·
O=C(NCCOCCOCCNC(=O)c1cccnc1)c1cccnc1	i	0.01	·	·
O=C(NCCc1ccc(Cl)cc1)C1(c2ccccc2)CC1	i	·	34%*	i
CC1(C)CC(=O)C(c2c[nH]c3ccccc23)C(=O)C1	i	·	·	·
c1ccc(COc2ccc(-c3sc(Nc4ccccc4)n[n+]3-c3ccccc3)cc2)cc1	i	0.01	·	·
Cc1cc(/C=C2\SC(=S)NC2=O)cc(C)c1O	i	0.89	·	·
COc1cc(/C=C(\C#N)C(=O)N2CCOCC2)cc(Br)c1O	i	·	·	·
COc1ccc(CCC(=O)NCc2cccc(C(F)(F)F)c2)cc1	i	6.7*	i	i	CHO-K1 ctr=24*;KCNQ1 pot spec=-17;KCNQ2 pot conf=-2;Kir21 spec=-33;KCNQ2 W236L pot=i
SMILES	KCNQ2 inh	KCNQ2 pot	Kir21 confirm	HEK293 Tl flux	others
CC(=O)N1CCN(c2ccccc2NC(=O)COc2cc(C)cc(C)c2)CC1	i	·	·	·
CCc1ccc(NC(=O)[C@H](C)NC(=O)C2CCN(C(=O)[C@@H](N)Cc3ccccc3)CC2)cc1	i	·	·	·
O=C(NCCO)c1cc(-c2cc(C(=O)NCCO)c3ccccc3n2)nc2ccccc12	i	·	·	·
CSc1nc2c(cc1C#N)CCCCC2	i	0.14	·	·
Cc1ccc(C)c(CN2CCC(CNC(=O)Nc3ccc(C)c(C)c3)CC2)c1	i	7.6*	i	i	CHO-K1 ctr=60*;KCNQ1 pot spec=-11;KCNQ2 pot conf=10*;Kir21 spec=-31;KCNQ2 W236L pot=i
CCN1CCN(CC(=O)c2cc(Cl)ccc2Cl)CC1	i	·	·	·
COc1cccc(C2c3[nH]c4ccccc4c3C[C@H]3C(=O)N(c4ccccc4C(=O)N4CCC[C@H]4C(=O)O)C(=O)N23)c1 (some centres not stated)	i	1	·	·
Cc1ccc(-n2nnnc2C(Cl)c2nnnn2-c2ccc(C)cc2)cc1	i	·	39%*	i
O=C(CNC(=O)c1ccccc1)NCc1nc2ccccc2[nH]1	i	·	·	·
Cc1ccc2nc(-c3ccccn3)cc(C(=O)N3CCN(c4ncccn4)CC3)c2c1	i	0.46	·	·
COc1ccc(C(=O)NN)cc1COc1ccc(Br)cc1	i	0.78	·	·
Cc1cc(C(=O)CSc2nc3ccccc3[nH]2)c(C)n1C	i	·	·	·
CCC(=O)NC(NC(=O)CC)C(Cl)Cl	i	0.36	·	·
Cc1ccc(S[C@@H](CCN2CC[C@H](C)CCC2=O)c2ccccc2)cc1	i	·	·	·
CSc1nc2c(c(=O)[nH]1)C(c1ccc(Cl)cc1)CC(=O)N2 (configuration not stated)	i	·	i	i
CC1=NN(c2ccc(Br)cc2)C(=O)/C1=C/c1ccc(-c2ccccc2C(=O)O)o1	i	7.1*	i	i	CHO-K1 ctr=-12;KCNQ1 pot spec=14*;KCNQ2 pot conf=19*;Kir21 spec=-33;KCNQ2 W236L pot=i
O=C(NC1CCCCCCC1)c1ccc2c(c1)OCO2	i	·	·	·
Cc1ccc(NC(=O)CSCC(=O)Nc2ccccc2N2CCCC2)cc1	i	1.4	74%*	74%*
CC1(C)C(=O)OC(c2c3ccccc3cc3ccccc23)C(C)(C)C1=O (configuration not stated)	i	6.2*	i	i	CHO-K1 ctr=12*;KCNQ1 pot spec=90*;KCNQ2 pot conf=-6;Kir21 spec=-31
COc1ccc(-n2ncc3c(N4CCC(C)CC4)ncnc32)cc1	i	1.7	·	·
Cc1ccc(NCCC(=O)c2cccs2)cc1Cl	i	·	·	·
O=C(c1ccco1)c1cc2c(ccc3ccccc32)oc1=O	i	0.06	·	·
CCCCn1c(NC(=O)c2ccc(F)cc2)c(C#N)c2nc3ccccc3nc21	i	5.7*	i	66%*	CHO-K1 ctr=103*;KCNQ1 pot spec=-8;KCNQ2 pot conf=-4;Kir21 spec=-38;KCNQ2 W236L pot=i
O=[N+]([O-])c1c(NCCCO)cc(Sc2nc3ccccc3s2)c2nonc12	i	·	·	·
CCCCc1nc(SCC(=O)N2CCCCC2)c2c(=O)n(C)c(=O)n(C)c2n1	i	26*	i	i	CHO-K1 ctr=-16;KCNQ1 pot spec=-25;KCNQ2 pot conf=100*;Kir21 spec=-43;KCNQ2 W236L pot=i
Cc1cc(N2CCN(c3ccccc3F)CC2)nc2cc(O)ccc12	i	·	·	·
CCN(CC)C(=O)COc1c(-c2ccco2)oc2ccccc2c1=O	i	0.61	·	·
Cc1nnc(SCCc2ccccc2)[nH]c1=O	i	·	·	·
CC(=O)NCC(=O)OCC(=O)c1ccc(C)c(C)c1	i	·	·	·
COc1ccc(C(=O)NC(=S)N2CCNC(=O)C2)cc1Br	i	1.3	·	·

Screening data from PubChem BioAssay.
